# Mito fusion yeast: mitochondrial division inhibition or fusion activation. S. cerevisiae fusion-defective mutant growth rescue, CellTiterGlo 48 h. Potency, µM (highest dose often 46.1 µM), inactives show at the top dose growth rescue (activation), actives largely listed as activators. 0.23% of 320,000 active; further: % of control where 0% means no effect; nearly all actives have a fitted effect of over 45% in size
#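 Yeast fusion mutant, YPEG (non-fermentable carbon), compound, 48 h at 37C non-permissive; CellTiterGlo added, 10 min RT, luminescence read. Rescued growth = division inhibition.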
# GLS inhibitor: blocks human kidney-isoform glutaminase activity. O94925. Potency, µM (titrated, usually from 45.5 µM), inactives show at the highest dose activity change, negative = inhibition, actives largely listed as inhibitors. GLS enzymatic activity, qHTS titration. 0.21% of 410,000 active; further: on the % scale 0 is the no-effect control and ±100 the full control effect
#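 Human kidney-isoform GLS in 45 mM KH2PO4 pH 8.2, 0.02% Tween-20, with compound, started with 1mM L-Glutamine (added stock). Glutamate oxidase/HRP/Amplex red coupled fluorescence read at start and after 30 min at RT.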
# VDR inhibitor: blocks the human vitamin D receptor; P11473; VDR-SRC2-3 peptide fluorescence polarization, 2 h; Potency, µM, without a hit: max response, negative = inhibition, usual class: inhibitors; 0.93% of 400,000 active; AID 504847; further: on the % scale 0 is the no-effect control and ±100 the full control effect
# Target sequence (P11473 whole entry, looked up): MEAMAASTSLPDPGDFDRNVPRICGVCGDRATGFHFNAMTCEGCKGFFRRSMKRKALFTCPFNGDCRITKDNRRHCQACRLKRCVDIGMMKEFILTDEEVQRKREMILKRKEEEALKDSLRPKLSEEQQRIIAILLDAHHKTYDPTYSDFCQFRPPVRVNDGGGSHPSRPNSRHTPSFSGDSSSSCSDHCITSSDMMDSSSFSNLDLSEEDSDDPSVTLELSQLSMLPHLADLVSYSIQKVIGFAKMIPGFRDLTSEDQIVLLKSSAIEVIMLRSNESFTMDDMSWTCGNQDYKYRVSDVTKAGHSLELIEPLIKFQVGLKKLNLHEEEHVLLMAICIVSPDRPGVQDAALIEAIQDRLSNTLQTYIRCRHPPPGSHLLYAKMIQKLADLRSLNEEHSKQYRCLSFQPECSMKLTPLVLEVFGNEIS
#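 Compounds are added to VDR with labelled SRC2-3 coactivator peptide and held 2 h at room temperature. Inhibition of the VDR–peptide interaction is then read as a change in fluorescence polarization.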
# KAT2A inh: inhibitors of human GCN5L2 histone acetyltransferase; Q92830; GCN5L2 HAT assay, ThioGlo1 CoA-SH fluorescence; Potency, µM (titrated, usually from 58.9 µM), inactives show at the top dose activity change, negative = inhibition, hits mostly inhibitors; 0.21% of 390,000 active; further: on the % scale 0 is the no-effect control and ±100 the full control effect
#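 GCN5L2 (20 nM) in 50mM HEPES pH 7.5, 0.1mM EDTA, 0.01% Tween-20 preincubated 15 min with compounds at room temperature. Reaction started with H3(1-25) 75uM, acetyl-CoA 70uM, ThioGlo1 50uM; CoA-thiol fluorescence (Ex340/Em540) read at 0 and 20 min.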
# PKM2 act: increases activity of human pyruvate kinase M2; Potency, µM (series often up to 57.5 µM), inactives show at the highest dose activation, usual class: activators; 0.34% of 260,000 active; AID 1631; P14618; purified PKM2, Kinase-Glo ATP luminescence, activation; response scale: 0% is enzyme alone, no compound; further: on the % scale 0 is the no-effect control and ±100 the full control effect; nearly all actives have a fitted effect of over 55% in size
#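 hPK-M2, >95% pure; 0.1 mM ADP / 0.5 mM PEP final; imidazole pH7.2 buffer w/ 7 mM MgCl2, 50 mM KCl; 1 h RT; Kinase-Glo lum. Intermediate enzyme activity for dual inhibitor/activator qHTS.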
# PLK1 PBD block: PLK1 (human) polo-box domain binding inhibition. P53350. Plk1 PBD binding of FITC phosphopeptide, fluorescence polarization. Potency, µM, for inactives: max response, negative = inhibition, hits mostly inhibitors. 2.8% of 360,000 active; further: series mostly up to about 57 µM; on the % scale 0 is the no-effect control and ±100 the full control effect; nearly all actives have a fitted effect of over 65% in size
# TbPYK confirm: confirmation of Trypanosoma brucei pyruvate kinase inhibitors. Potency, µM (top dose mostly 76.9 µM), for inactives: top-dose activity change, negative = inhibition, usual class: inhibitors. shares compounds with PLK1 PBD block. AID 720569. 67% of 890 active. recombinant TbPYK, Kinase-Glo ATP luminescence; further: on the % scale 0 is the no-effect control and ±100 the full control effect; nearly all actives have a fitted effect of over 70% in size
# TbPYK orthogonal: orthogonal confirmation of Trypanosoma brucei pyruvate kinase inhibitors | shares compounds with PLK1 PBD block | recombinant TbPYK, ADP-Glo luminescence, 60 min | Potency, µM (series often up to 76.9 µM), inactives show at the top dose activity change, negative = inhibition, most hits filed as inhibitors | 62% of 890 active | AID 720584; further: on the % scale 0 is the no-effect control and ±100 the full control effect; nearly all actives have a fitted effect of over 75% in size
# * hit, by the source's call; u = inconclusive; x = no result given; [ ] = remark or other dose. Compounds with a hit are over-represented: about 3.4% of the library has one in this group of screens. The call rests on the fitted dose curve; in most records, active means well fitted curve in the direction sought with a large enough effect; inconclusive means small, poorly fitted or top-dose-only effect, or another doubt; inactive means no such curve, though single readings can be large; an effect the other way counts as inactive or inconclusive. Potency means the concentration at half of the fitted maximal effect.
SMILES,Mito fusion yeast,GLS inhibitor,VDR inhibitor,KAT2A inh,PKM2 act,PLK1 PBD block,TbPYK confirm,TbPYK orthogonal
O=C(Nc1nc2ccc(S(=O)(=O)N3CCCC3)cc2s1)c1ccccn1,2%,0%,-21%,-9%,0%,-16%,u,u
Cc1nc(C(=O)N(C)C)nn1-c1ccc(Cl)cc1Cl,-2%,1%,3%,2%,0%,-8%,x,x
COC(=O)/C=c1\sc2ncnn2c1=O,2%,-12%,-14%,-5%,11%,u,28µM*,28µM*
O=C(c1ccc2ncsc2c1)N1CCN(c2ccc(O)cc2)CC1,0%,-24%,4%,2%,8%,-19%,11µM*,u
Fc1cccc(C[n+]2csc3ccccc32)c1,3%,28%,32µM*,-18%,28%,24µM*,u,13µM*
CCN1CCN(c2nc(C)nc3c2sc(=S)n3C)CC1,4%,-11%,25µM*,0%,-13%,3µM*,5.6µM*,16µM*
COc1ccc(/C=N/NC(=O)c2cccc(S(=O)(=O)N3CCCC3)c2)cc1O,-5%,5%,0%,-6%,x,-9%,x,x
O=C(Nc1ccc(Cl)cc1)C(Cl)C(=O)c1ccccc1 (stereo not given),0%,3%,18µM*,-5%,22%,0.6µM*,7.9µM*,14µM*
CC(O)[C@@H]1NC(=O)[C@H](CCCN)NC(=O)[C@@H](Cc2c[nH]c3ccccc23)NC(=O)[C@H](Cc2ccc(O)cc2)NC(=O)[C@@H](NC(=O)[C@H](N)Cc2ccccc2)CSSC(C)(C)C(C(=O)N[C@H](C(N)=O)[C@@H](C)O)NC1=O (stereo not given in full),x,x,2%,15%,x,x,x,x
CC(C)(C)c1cc(C(=S)N2CCN(CCO)CC2)cc(C(C)(C)C)c1O,12%,-22%,40µM*,-13%,9%,9.5µM*,3.5µM*,7.9µM*
COC(=O)c1c(SCC(=O)Nc2cccc(C(F)(F)F)c2)[nH]c2ccccc2c1=O,x,-2%,18%,-2%,x,x,x,x
O=C(CNC(=O)C(c1ccccc1)c1ccccc1)OCC(=O)c1ccc2ccccc2c1,x,x,62%,x,x,x,x,x
CCN(CC)c1ccc2nc3ccc(N)cc3[n+](-c3ccccc3)c2c1,-14%,-4%,u,-21%,x,-27%,u,8%
COc1ccc(S(=O)(=O)N(C)C[C@H]2Oc3ccc(NC(=O)Cc4ccccc4)cc3C(=O)N([C@H](C)CO)C[C@@H]2C)cc1,x,1%,-11%,-2%,x,-6%,x,x
COc1ccc(C2CC(c3ccccc3)=NN2C(=O)COC(=O)c2cccnc2)cc1 (stereo not given),19%,1%,-4%,24%,4%,2%,x,x
N#CC1=C2SCN(Cc3ccccc3)CN2C(=O)CC1c1ccc2c(c1)OCO2 (stereo not given),4%,-4%,50µM*,-26%,-11%,19µM*,u,u
COc1cccc(C(c2nnnn2Cc2ccccc2)N2CCN(C3CCCC3)CC2)c1OC (stereo not given),-8%,-4%,-10%,1%,-2%,-7%,x,x
N/C(=N/OC(=O)c1ccccc1Cl)c1nonc1N,6%,-3%,-5%,-8%,-59%,-4%,25µM*,6%
CC1(C(=O)NS(=O)(=O)Cc2ccccc2C(F)(F)F)CCN1C(=O)c1ccco1 (stereo not given),x,3%,x,x,x,4%,x,x
CCCCCC(=O)NNC(=S)NC(=O)c1cccc([N+](=O)[O-])c1,6%,0%,u,-27%,-20%,15µM*,11µM*,14µM*
O=C(NCCc1ccc(O)c(O)c1)C1COc2ccccc2O1 (stereo not given),1%,u,-2%,-18%,x,-9%,18µM*,18µM*
CCCCNC(=O)c1ccc2nc(CC)c(N(CC)CCN(C)C)n2c1,x,23%,x,x,x,-1%,x,x
C[C@H](NC(=O)N1CCn2c1nc1ccccc12)C(=O)NC1CC1,1%,0%,9%,-18%,x,3%,x,x
Cc1oc(C)c2c(=O)cc(-c3ccc4c(c3)OCO4)cc(OC(=O)c3ccccc3Br)c12,x,6%,-2%,-8%,x,x,x,x
O=C(COc1cccc(C(F)(F)F)c1)N1CCN(c2ccc(O)cc2)CC1,9%,u,8%,4%,22%,-2%,8.9µM*,u
SMILES,Mito fusion yeast,GLS inhibitor,VDR inhibitor,KAT2A inh,PKM2 act,PLK1 PBD block,TbPYK confirm,TbPYK orthogonal
CCOC(=O)c1ccc(/[N+]([O-])=C/c2ccccc2)cc1,4%,u,u,-2%,x,21µM*,-26%,-11%
COc1ccc(N2C3=C(CC4=C2CCCC4=O)C(=O)CCC3)cc1,7%,-16%,-22%,-12%,4%,21µM*,-7%,-23%
O=c1c2sccc2[nH]c(=S)n1Cc1ccccc1,18%,-21%,-6%,-3%,-8%,-20%,14µM*,7.1µM*
C=CCc1ccc(OCCOCCOc2cccc3cccnc23)c(OC)c1,21%,17%,-3%,-2%,0%,-7%,x,x
COc1ccc(OC)c2c1nc1n2CCS1,2%,2%,u,-9%,6%,-30%,x,x
Cc1cc(Cl)ccc1OCc1n[nH]c(=S)n1C1CCCCC1,u,u,8%,-15%,-14%,u,x,x
CC(=O)c1ccc(N(C(=O)c2csnn2)C(C(=O)NC2CCCC2)c2ccccc2)cc1 (stereo not given),-1%,8%,2%,1%,x,-16%,x,x
COC(=O)c1ccc(CCc2cc(O)c(Br)cc2O)cc1,x,u,-6%,x,x,u,32µM*,35µM*
COc1cc2c(cc1OC)C(=O)C(Br)CC2 (stereo not given),x,u,x,x,x,0.95µM*,10µM*,5.6µM*

# Source: PubChem (National Center for Advancing Translational Sciences (NCATS))
